Where “and” joins values, the source holds several entries; their conditions need not be identical. Equal entries are not always repeated. Inconclusive results are not listed. Calls of active or inactive are those of the source. Calls follow the shape of the dose curve; as a rule, active = well fitted inhibition curve with a large enough effect; inconclusive = small, poorly fitted or top-dose-only effect; inactive = flat fitted curve, though single readings scatter.
% is scaled to controls: 0 for no effect and ±100 for the full control effect; potency is read from the fitted curve at half-maximal effect.

This assay concerns KB-3-1. In words: Cytotoxic Profiling of Annotated Libraries Using Quantitative High-Throughput Screening (AID 1296008). Also: nearly all actives have a fitted effect of over 60% in size. The settings on record: Five cell lines viability, CellTiter-Glo ATP luminescence, 48-72 h; max response: hits give low values. Summed up: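 Compounds were pin-transferred onto cells and incubated 48 or 72 hr at 37 degree Celsius, 95% humidity. CellTiter-Glo was added, plates sat 10 min at room temperature, then ATP-coupled luminescence was imaged as the viability read-out.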
Background: ATP-based viability assays read luminescence as a measure of living cells.
As for `CCCCCCCCCCCCCCCC(=O)OCCC1CCN(CCCN2c3ccccc3Sc3ccc(S(=O)(=O)N(C)C)cc32)CC1`, the max response is -4.82% (inactive). The same measure, in the same setting: as for `CC1(C)S[C@@H]2[C@H](NC(=O)[C@H](N)c3ccccc3)C(=O)N2[C@H]1C(=O)OCOC(=O)[C@@H]1N2C(=O)C[C@H]2S(=O)(=O)C1(C)C`, the figure is -17% (inactive). Consider `Cc1ccc(-c2ncccn2)c(C(=O)N2C[C@H](COc3ccc(F)cn3)CC[C@H]2C)c1`, for which the max response was 1.72% (inactive). For the compound `Cc1ccc(/C(=C\CN2CCCC2)c2cccc(/C=C/C(=O)O)n2)cc1`, the max response is -13.8% (inactive). The same measure, in the same setting: as for `c1ccc2c(CCC3CCNCC3)c[nH]c2c1`, the figure is -10.3% (inactive). Turning to `NCCCNCCCCNC(=O)C(O)NC(=O)CCCCCCN=C(N)N` (stereo not given), the max response is -11.3% (inactive). `CC(C)(O)C1Cc2c(ccc(C(=O)CCc3ccccc3)c2O)O1` (stereo not given): the max response is -17.9% (inactive). With `CC(=O)S[C@@H]1CC2=CC(=O)CC[C@]2(C)[C@H]2CC[C@@]3(C)[C@@H](CC[C@@]34CCC(=O)O4)[C@H]12`, the max response is -24% (inactive). Consider `CO/N=C(\C(=O)N[C@@H]1C(=O)N2C(C(=O)OCOC(=O)C(C)(C)C)=C(/C=C\c3scnc3C)CS[C@H]12)c1csc(N)n1`, for which the max response was -14.1% (inactive). `CCN(CC)CCOC(=O)c1ccc(N)cc1Cl`: the max response was 1.25% (inactive). With `CC(C)NC(=O)N1CC[C@H](N=C2Nc3cc(F)ccc3N(CC(F)F)c3ccc(Cl)cc32)C1`, the max response was -1.78% (inactive).

As for `CCOc1ccc(N=C(C)Nc2ccc(OCC)cc2)cc1`, the max response is -26.1% (inactive). Turning to `CCOC(=O)[C@H](CCc1ccccc1)N[C@@H](C)C(=O)N1CC2(C[C@H]1C(=O)O)SCCS2`, the max response is -20.5% (inactive). Turning to `O=P(O)(O)C(O)(Cc1cnc2ccccn12)P(=O)(O)O`, the max response was -1.58% (inactive). For `O=[N+]([O-])c1ccc(Oc2ccc(N=C=S)cc2)cc1`, the max response is -16.8% (inactive). Regarding `COc1ccc(CNCC(O)COc2ccc3[nH]c(=O)ccc3c2)cc1OC` (stereo not given), the max response is 2.61% (inactive). Take `Nc1ncnc(Nc2ccc(Cl)cc2)n1`: the max response is -7.22% (inactive).

For the compound `C=C[C@]1(C)C[C@@H](OC(=O)CO)[C@]2(C)[C@H](C)CC[C@]3(CCC(=O)[C@H]32)[C@@H](C)[C@@H]1O`, the max response is -28.5% (inactive). `CCN(CC)c1ccc(C(=C2C=CC(=[N+](CC)CC)C=C2)c2ccccc2)cc1`: the Potency is 1.3 µM (active).

With `CC(=O)O[C@H]1CC[C@]2(C)[C@H]3CC[C@]4(C)Oc5oc(C)cc(=O)c5C[C@H]4[C@]3(C)CC[C@H]2C1(C)C`, the result was inactive. `CCCC(CCC)C(N)=O`: the max response is -11% (inactive). The same measure, in the same setting: as for `CC1(C)C2CC[C@]3(C)[C@H](C(=O)C=C4[C@@H]5C[C@@](C)(C(=O)O)CC[C@]5(C)CC[C@]43C)[C@@]2(C)CC[C@@H]1O[C@H]1O[C@H](C(=O)O)[C@@H](O)[C@H](O)[C@H]1O[C@@H]1O[C@H](C(=O)O)[C@@H](O)[C@H](O)[C@H]1O` (stereo not given in full), the figure is -22.6% (inactive).

On to `O=S(=O)(O)Oc1ccc(C(c2ccc(OS(=O)(=O)O)cc2)c2ccccn2)cc1`, for which the max response was -0.878% (inactive). Still for that read-out and setting: for `Cc1c(N)nc(C(CC(N)=O)NCC(N)C(N)=O)nc1C(=O)NC(C(=O)NC(C)C(O)C(C)C(=O)NC(C(=O)NCCc1nc(-c2nc(C(=O)NCCCN[C@@H](C)c3ccccc3)cs2)cs1)C(C)O)C(O[C@@H]1O[C@@H](CO)[C@@H](O)[C@H](O)[C@@H]1O[C@H]1O[C@H](CO)[C@@H](O)[C@H](OC(N)=O)[C@@H]1O)c1cnc[nH]1` (stereo not given in full) the value was -0.767% (inactive).

For the compound `CN1CCN(CCCN2c3ccccc3Sc3ccccc32)CC1`, the max response is -4.85% (inactive). Take `NCCCC(=O)O`: the max response is 2.75% (inactive). With `CC(C)(C)[C@H](NC(=O)c1ccc(N)c(Cl)c1)C(=O)N1CCC[C@H]1C(=O)N[C@H](C#N)CC(=O)O`, the max response was 5.39% (inactive). On to `CCOC(=O)[C@H](CCc1ccccc1)N[C@H]1CCCN2CCC[C@@H](C(=O)O)N2C1=O`, for which the max response is 1.33% (inactive). On the same count and under the same terms, for `O=S(O)CO` the value was -16% (inactive); for `Nc1ncnc2c1c(-c1ccc(Oc3ccccc3)cc1)nn2[C@@H]1CCCNC1`, -20% (inactive). For `CCCCc1cc2c(=O)c(C(=O)OC)c[nH]c2cc1OCc1ccccc1`, the max response is -10.6% (inactive).

As to `N[C@@H](C(=O)N[C@H]1C(=O)N2C(C(=O)O)=C(Cl)CC[C@H]12)c1ccccc1`, the max response is -8.22% (inactive).

In the case of `CCCCCCCCCCCCCCCCCC(=O)OCCO`, the max response was -9.35% (inactive). The same measure, in the same setting: for `CCC(=O)OCC(=O)[C@@]1(OC(=O)CC)[C@H](C)C[C@H]2[C@@H]3CCC4=CC(=O)C=C[C@]4(C)[C@@]3(F)[C@@H](O)C[C@@]21C` the value was -9.03% (inactive); for `CSCC[C@H](NC(=O)[C@H](Cc1ccc(OS(=O)(=O)O)cc1)NC(=O)[C@@H](N)CC(=O)O)C(=O)NCC(=O)N[C@@H](Cc1c[nH]c2ccccc12)C(=O)N[C@@H](CCSC)C(=O)N[C@@H](CC(=O)O)C(=O)N[C@@H](Cc1ccccc1)C(N)=O`, -5.26% (inactive) and -10.7% (inactive); for `CCC(=O)Oc1ccc2c(c1)CC[C@@H]1[C@@H]2CC[C@]2(C)[C@@H](OC(=O)CC)CC[C@@H]12`, -26.3% (inactive). On to `CCCCCCCCCCCCCCCC(=O)OC[C@@H](COP(=O)([O-])OCC[N+](C)(C)C)OC(=O)CCCCCCCCCCCCCCC`, for which the max response was 1.61% (inactive). Consider `COCc1c(Cl)ccc2c1CC[C@H]2c1ncc[nH]1`, for which the max response is -11.1% (inactive). Still for that read-out and setting: as for `Cc1[nH]cnc1C[C@H]1CCc2c(C)c3ccccc3n2C1=O`, the figure is -19% (inactive). As for `COc1cc2c(c(OC)c1OC)-c1c(cc3c(c1OC)OCO3)C[C@@H](C)[C@](C)(O)C2`, the max response is 21.3% (inactive) and -4.33% (inactive).

(Values after PubChem BioAssay (NCATS).)
